Assay results: PubChem BioAssay (NCATS)
Results filed as inconclusive are left out. Active and inactive are the calls of the source. Calls come from the whole dose curve; as a rule, active = well fitted inhibition curve with a large enough effect; inconclusive = small, poorly fitted or top-dose-only effect; inactive = flat fitted curve, though single readings scatter. Where a SMILES comes first, the peptide text is derived from it. Bridges are numbered along the chain shown (N, C = ends). [ ]: non-standard residue; d: D form. hArg = N=C(N)NCCCC[C@H](N)C(=O)O; Mpa = O=C(O)CCS

How the values were obtained:
Assay in all cases: qHTS profiling for inhibitors of Plasmodium falciparum proliferation (AID 504749); note: nearly all actives have a fitted effect of over 60% in size
Conditions in all cases: P. falciparum in erythrocytes, SYBR Green DNA, 72 h; series mostly up to 28.7 µM
CP335 = system: CP335
Procedure, shortened: (§1)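 Readout was DNA-dye fluorescence from lysed cultures, ex 485/em 535 nm. Parasitized red cells had grown 72 h with compound; data scaled between 0.29 uM artemisinin and DMSO wells and corrected using vehicle-only plates.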

DFO2036 = system: DFO2036
Procedure, shortened: as §1

DIV14 = system: DIV14
Procedure, shortened: as §1

DIV17 = system: DIV17
Procedure, shortened: as §1

DIV30 = system: DIV30
Procedure, shortened: as §1

Dd2 = system: Dd2
Procedure, shortened: as §1

ECU = system: ECU
Procedure, shortened: as §1

FAB9 = system: FAB9
Procedure, shortened: as §1

GB4 = system: GB4
Procedure, shortened: as §1

HB3 = system: HB3
Procedure, shortened: as §1

Measured: Potency

COc1ccccc1OC(=O)Oc1ccccc1OC
inactive: all assays above

C=CCNC(N)=S
inactive: all assays above

CC(=O)Nc1ccccc1
inactive: all assays above

CN(C(=O)c1c(O)c2ccccc2n(C)c1=O)c1ccccc1
inactive: all assays above

CCCCC1(COC(=O)CCC(=O)O)C(=O)N(c2ccccc2)N(c2ccccc2)C1=O
inactive: all assays above

O=C(O)c1ccccc1OP(=O)(O)O
inactive: all assays above

CCCCCC(N)=O
inactive: all assays above

O=C(O)Cn1c(C(=O)Nc2nc(-c3ccccc3Cl)cs2)cc2ccccc21
inactive: all assays above

C[N+](C)(C)CC[N+]1(C)Cc2c(Cl)c(Cl)c(Cl)c(Cl)c2C1
inactive: all assays above

O=C(O)c1ccccc1C(=O)Nc1ccc(S(=O)(=O)Nc2nccs2)cc1
inactive: all assays above

O=c1[nH]c2cc(C(F)(F)F)c(N3CCOCC3)cc2n(CP(=O)(O)O)c1=O
inactive: all assays above

CCS(=O)(=O)CCn1c([N+](=O)[O-])cnc1C
inactive: all assays above

CN1C(C)(C)CCCC1(C)C
inactive: all assays above

CN/C(=C\[N+](=O)[O-])NCCSCc1csc(CN(C)C)n1
inactive: all assays above

O=C(Cn1ccnc1[N+](=O)[O-])NCc1ccccc1
inactive: all assays above

C[C@@H]1O[C@@H](OC[C@H]2O[C@@H](Oc3c(-c4ccc(O)c(O)c4)oc4cc(O)cc(O)c4c3=O)[C@H](O)[C@@H](O)[C@@H]2O)[C@H](O)[C@H](O)[C@H]1O
inactive: all assays above

NC(=O)[C@@H]1CSSCCC(=O)N[C@@H](CCCCN=C(N)N)C(=O)NCC(=O)N[C@@H](CC(=O)O)C(=O)N[C@@H](Cc2c[nH]c3ccccc23)C(=O)N2CCC[C@H]2C(=O)N1 ([Mpa][hArg]GDWPC-NH2; disulfide 1-7)
inactive: all assays above

O=C1c2cccc(O)c2C(=O)c2c(O)cccc21
inactive: all assays above

CC(=O)NCc1c(I)c(NC(C)=O)c(I)c(C(=O)O)c1I
inactive: all assays above

CC(=O)Nc1ccc(C(=O)O)cc1
inactive: all assays above

O[C@@H]1CO[C@H]2[C@@H]1OC[C@@H]2O
inactive: all assays above

NC(=O)CC[C@@H](N)C(=O)O
inactive: all assays above

O=C(NCCCN1CCOCC1)c1ccc(Cl)cc1
inactive: all assays above

CN1CCN(C(=O)C2CCCCC2)CC1
inactive: all assays above

COc1ccc2cc(CCC(C)=O)ccc2c1
inactive: all assays above

CCN(CC)CC1CCCCN1CC(=O)N1c2ccccc2C(=O)Nc2cccnc21 (stereo not given)
inactive: all assays above

Cc1c(I)c(=O)n(-c2ccccc2)n1C
inactive: all assays above

CC(=O)Oc1cccc(O)c1
inactive: all assays above

COc1ccc(C(=O)N2CCN(CC(=O)N3CCOCC3)CC2)cc1
inactive: all assays above

OCC(O)CS (stereo not given)
inactive: all assays above

COc1ccc(NS(=O)(=O)c2ccc(N)cc2)nn1
inactive: all assays above

Cc1ccccc1N=Nc1ccc(N=Nc2c(O)ccc3ccccc23)c(C)c1
inactive: all assays above

COc1nccnc1NS(=O)(=O)c1ccc(N)cc1
inactive: all assays above

CCCCOC(=O)c1ccc(N)cc1
inactive: all assays above

O=c1[nH]cnc2nc[nH]c12
inactive: all assays above

Cc1cc(C)nc(NS(=O)(=O)c2ccc(N)cc2)n1
inactive: all assays above

O=C(Cn1ccnc1[N+](=O)[O-])NCCO
inactive: all assays above

CC(=O)SC[C@@H](Cc1ccccc1)C(=O)NCC(=O)OCc1ccccc1
inactive: all assays above

C=CCSCC1Nc2cc(Cl)c(S(N)(=O)=O)cc2S(=O)(=O)N1 (stereo not given)
inactive: all assays above

CC(O)CCCCn1c(=O)c2c(ncn2C)n(C)c1=O (stereo not given)
inactive: all assays above

Cc1ccc(S(=O)(=O)NC(=O)NC2CCCCCCC2)cc1
inactive: all assays above

CCOC(N)=O
inactive: all assays above

NC(=O)NS(=O)(=O)c1ccc(N)cc1
inactive: all assays above

Cc1ccsc1C(=CCCN1CCC[C@@H](C(=O)O)C1)c1sccc1C
inactive: all assays above

CC1CCc2cc(F)cc3c(=O)c(C(=O)O)cn1c23 (stereo not given)
inactive: all assays above

O=C(O)CCCc1ccccc1
inactive: all assays above

CC(C)c1cc2c(cc1S(=O)(=O)O)[C@@]1(C)CCC[C@@](C)(C(=O)O)[C@@H]1CC2
inactive: all assays above

CC(C)(C)C(=O)OCOC(=O)[C@@H]1N2C(=O)[C@@H](NC(=O)[C@H](N)c3ccccc3)[C@H]2SC1(C)C
inactive: all assays above
